Compound activity (PubChem)
Shown are actives, neighbours in structure and some others; about 1.5% of the full set was active somewhere.
E coli Lon inh = E. coli protease La inhibition | purified E. coli Lon protease, fluorescence polarization | inhibition, % at 7.94 µM | actives 0.42% (n = 360,000); in the data active = inhibition above about 13%, passing the limit was not always enough;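 also: 0% = enzyme with probe and DMSO and 100% = no enzyme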
Target sequence (P0A9M0 whole entry, looked up): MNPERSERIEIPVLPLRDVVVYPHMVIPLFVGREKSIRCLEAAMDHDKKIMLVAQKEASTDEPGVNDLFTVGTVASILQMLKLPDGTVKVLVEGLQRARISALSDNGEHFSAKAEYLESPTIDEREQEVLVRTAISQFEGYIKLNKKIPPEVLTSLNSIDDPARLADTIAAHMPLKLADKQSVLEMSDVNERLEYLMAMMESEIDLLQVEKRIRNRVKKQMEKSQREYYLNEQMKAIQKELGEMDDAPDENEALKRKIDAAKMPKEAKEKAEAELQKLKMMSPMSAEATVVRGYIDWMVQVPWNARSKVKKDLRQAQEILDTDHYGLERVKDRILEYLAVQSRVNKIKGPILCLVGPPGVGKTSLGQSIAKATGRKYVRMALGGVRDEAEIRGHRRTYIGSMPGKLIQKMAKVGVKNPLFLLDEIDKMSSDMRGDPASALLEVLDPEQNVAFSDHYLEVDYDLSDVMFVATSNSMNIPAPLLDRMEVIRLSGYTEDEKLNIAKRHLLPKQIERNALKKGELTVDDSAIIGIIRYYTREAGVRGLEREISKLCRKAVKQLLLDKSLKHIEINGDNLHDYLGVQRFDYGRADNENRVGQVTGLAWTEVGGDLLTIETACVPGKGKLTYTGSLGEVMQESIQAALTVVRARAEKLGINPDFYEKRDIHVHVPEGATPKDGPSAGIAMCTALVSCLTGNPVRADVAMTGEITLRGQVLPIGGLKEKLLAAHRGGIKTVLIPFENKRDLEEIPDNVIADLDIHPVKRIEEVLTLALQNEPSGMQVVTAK
EBV gp42 inh = inhibitors of Epstein-Barr virus glycoprotein 42; Fluorescence polarization binding assay, mP read-out; inhibition, % (tested at 21.74 µM); actives 0.42% (n = 220,000); in the data active = inhibition above about 50%
BCLXL inh = blocks human Bcl-xL binding to Bim BH3 peptide; actives 0.7% (n = 320,000); inhibition, % at 10.9 µM; GST-Bcl-xL / FITC-Bim BH3 peptide fluorescence polarization; AID 2129;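 active = inhibition above the mean of all tested compounds plus 3 SD, cutoff set per campaign, cut at about 30% in these data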;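 also: 0% = DMSO wells and 100% = unlabeled Bim-BH3 peptide competitor; inhibitors lower millipolarization by displacing the labeled peptide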
GLD-1 TGE inh = GLD-1-TGE RNA interaction inhibition (C. elegans). Q17339. purified GLD-1 + fluorescein TGE RNA, fluorescence polarization. inhibition, % at 5.96 µM. actives 0.44% (n = 320,000). AID 2280;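 active = percent inhibition above a per-plate cutoff, the plate mean of test compounds plus 3 SD, cut at about 30% in these data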;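 also: 0% = DMSO wells with GLD-1 and probe and 100% = wells lacking GLD-1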
MEX-5 binding = C. elegans MEX-5 TCR-2 RNA binding activity. Q9XUB2. activity score (negative = inhibition of binding), % at 10 µM. actives 0.38% (n = 300,000). MEX-5/FITC-TCR2 RNA binding, fluorescence polarization; active compounds read low;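 active = inhibition past about -25% in most replicates, and total fluorescence under double the plate's negative control median, limit read from the data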;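 also: 0% = DMSO and -100% = 5 µM competing unlabeled TCR2 RNA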
MCL1-BIM inh = inhibitors of human MCL1 binding to BIM-BH3 peptide | inhibition, % at 10.9 µM | AID 2057 | actives 0.68% (n = 320,000) | GST-MCL1 / FITC-Bim-BH3 fluorescence polarization;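 active = inhibition above the mean inhibition of all tested compounds plus 3 SD, set per campaign, cut at about 40% in these data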;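 also: 0% = DMSO wells and 100% = unlabeled Bim-BH3 peptide control; higher means more loss of mP so more displacement of Bim peptide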
E coli Lon conf = confirmation of E. coli Lon protease inhibitors; shares compounds with E coli Lon inh; inhibition, % at 7.94 µM; AID 602230; purified E. coli Lon, fluorescence polarization; actives 31% (n = 1,400); in the data active = inhibition above about 16%;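 also: 0% = enzyme with probe and DMSO and 100% = no enzyme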
* hit, by the source's call; ? = inconclusive; . = no result given; + = active, no number.

SMILES	E coli Lon inh	EBV gp42 inh	BCLXL inh	GLD-1 TGE inh	MEX-5 binding	MCL1-BIM inh	E coli Lon conf
CCOc1cc(C2C(C#N)=C(N)OC(C)=C2C(C)=O)cc(Br)c1O (stereo unspecified)	24.1*	51.3*	115.4*	88.4*	-69.2*	137.5*	12.7
Cc1ccc(CNC(=O)C(OC(=O)c2cccs2)C(C)C)cc1 (stereo unspecified)	28.3*	.	-0.1	2.6	0.3	8.2	-13.5
C=C(C)COc1ccc2c(C)c(CCC(=O)NC3CC3)c(=O)oc2c1	-8.9	.	6.1	-6.4	2.4	0.0	.
CCO/C(C)=N/Oc1cncnc1	0.3	.	.	.	.	.	.
O=C(Nc1cccc(C(=O)N2CCCCC2)c1)c1ccc(Cl)cc1	17.4*	.	-1.8	2.6	0.0	1.2	5.1
O=C(CC1C=CCC1)Nc1ccccc1 (stereo unspecified)	50.0*	.	.	.	.	.	-1.4
CC(C)c1ccccc1NC(=O)C1CC(=O)N(C2CCCC2)C1 (stereo unspecified)	6.0	.	1.3	2.2	-1.5	8.2	.
O=C(NCCS(=O)(=O)N1CCN(c2ccccc2F)CC1)C1CC(=O)N(c2ccc(F)cc2)C1 (stereo unspecified)	74.9*	.	-0.8	1.7	-1.4	-5.0	-8.5
Cc1ccc(C(=O)N(C)CC(=O)Nc2cccc(C)c2C)o1	0.3	.	4.4	2.0	-0.1	0.5	.
Cc1cccc(Nc2c([N+](=O)[O-])ccc3nonc23)c1C	3.3	.	.	.	2.4	.	.
CC(C)NC(=O)C1(C)CCN1C(=O)c1ccccc1F (stereo unspecified)	-5.8	.	.	.	.	.	.
COc1ccc(O)c(C(=O)c2cnn(-c3ccc(Cl)cc3)c2)c1	-8.7	.	2.3	1.7	-1.4	2.8	.
O=C(Cc1ccc(Br)cc1)N1CCN(c2ccccc2O)CC1	24.4*	2.6	3.2	8.0	0.5	-2.7	2.9
O=C(O)c1ccc(S(=O)(=O)c2ccc3c(c2)C(=O)N(NC(=O)c2cccnc2)C3=O)cc1	7.1	-5.0	9.3	4.6	-0.9	5.5	.
Cc1cc[n+](-c2[nH]c(=O)sc2/C=N/N=C(\[O-])c2ccccc2)cc1C	67.8*	136.8*	.	.	?	.	125.5*
CCC(C(=O)NC1CCCC1)N(Cc1ccco1)C(=O)CNS(=O)(=O)c1ccccc1 (stereo unspecified)	17.0*	.	3.8	-5.3	2.8	-2.4	8.3
S=C(NCCC1=CCCCC1)NCc1ccco1	-6.3	3.5	1.0	4.5	3.0	-3.5	.
NS(=O)(=O)c1ccc(CCNC(=O)c2ccc([N+](=O)[O-])s2)cc1	12.0	.	-6.7	5.3	2.2	-2.7	.
CN(CC(=O)N1CCc2[nH]c3ccc(F)cc3c2C1)CC1OCCO1	.	0.5	10.0	3.6	-5.8	6.7	.
Cc1ccc(OCC(=O)NC2CCS(=O)(=O)C2)c([N+](=O)[O-])n1 (stereo unspecified)	-2.4	.	3.2	3.0	0.5	2.4	.
COc1ccccc1-c1nc2n(n1)C(c1ccc(Cl)cc1)C(C(N)=O)=C(C)N2 (stereo unspecified)	15.5*	-19.0	9.1	3.2	2.4	11.1	-7.6
Cc1cc(C)c2c(c1)-c1cc(C)nn1C(c1ccc3c(c1)OCO3)N2 (stereo unspecified)	20.8*	-3.0	4.3	8.3	2.0	4.3	-1.1
O=C1C(NS(=O)(=O)c2cccs2)=C(N2CCN(c3cccc(Cl)c3)CC2)C(=O)c2ccccc21	19.4*	-1.7	25.8	13.5	-0.3	26.1	32.0*
COc1ccc2nc3ccccc3[n+]([O-])c2c1	193.9*	.	.	.	.	.	138.3*
COc1ccc(C(=O)N[C@H](C(=O)NCc2cccs2)C(C)C)cc1	-5.1	-29.0	-11.9	4.9	-0.1	-23.7	.
SMILES	E coli Lon inh	EBV gp42 inh	BCLXL inh	GLD-1 TGE inh	MEX-5 binding	MCL1-BIM inh	E coli Lon conf
COc1ccc2oc(=N)c(C(=O)Nc3cccc(C)c3C)cc2c1	1.2	.	4.2	2.6	0.2	11.0	.
COc1ccc(-c2nc(-c3ccccc3)nc(N3CCN(C)CC3)c2C#N)cc1	0.2	11.5	3.9	3.3	-1.4	-2.1	.
CC(=O)Nc1cc(-c2ccccc2N(C)C)cn2c(-c3cccc(C(F)(F)F)c3)cnc12	+	.	.	.	.	.	8.7
CCCNS(=O)(=O)c1ccc2c(c1)n(C)c(=O)n2C	16.2*	-7.4	6.4	5.1	-0.3	6.5	-4.5
O=C(O)CC/C(=C\c1ccc2c(c1)OCO2)c1nc2ccccc2s1	25.9*	.	12.7	28.3	-4.1	8.9	-16.8
CCOC(=O)[C@]12CCC=C1N(Cc1ccco1)C(=O)[C@H](CC(=O)NCCCN1CCCC1=O)C2	-5.4	.	.	.	.	.	.
CCN(CC)S(=O)(=O)c1cc(NC(=O)[C@@H](NC(N)=O)C(C)C)ccc1C	17.1*	5.4	-1.8	-7.2	2.4	-7.3	-3.1
Nc1[nH]c(=O)[nH]c(=O)c1N=Cc1ccccc1	90.0*	.	.	.	.	.	53.1*
COc1ccc(OC)c(C(=O)COC(=O)c2cc(C)oc2C)c1	27.4*	-11.5	-0.2	-5.8	-3.9	9.2	-7.2
O=c1[nH]nc(-c2ccc(F)cc2)cc1Cc1ccccc1	31.5*	-5.4	3.4	8.7	-2.3	10.7	1.3
O=C(Nc1cccc(C(=O)N2CCCCC2)c1)c1ccccc1	10.3	.	.	.	.	.	.
O=C(NC(=S)Nc1ccc(N2CCOCC2)cc1)c1ccco1	2.4	4.6	9.3	-1.8	-0.5	12.2	.
O=C(C1CCC(=O)N(C2CC2)C1)N(CCO)Cc1ccccc1 (stereo unspecified)	46.5*	.	4.5	-2.9	-0.9	-10.2	-0.3
Cc1nc(CC(=O)N2CCN(c3cccc(C)c3C)CC2)cs1	23.7*	-2.5	15.1	6.6	-2.2	16.4	1.6
COC(=O)c1[nH]c2cccc(OC)c2c1NC(=O)CCN1CCN(c2ccccc2OC)CC1	20.7*	-16.2	-11.6	-3.5	-0.5	9.4	6.5
N#CC1=C2N=C(N)c3ccccc3N2C2=C(C(=O)CCC2)C1c1ccccc1F (stereo unspecified)	71.2*	26.3	23.8	13.5	-0.2	20.6	3.8
O=C(Nc1ccc(N2CCOCC2)cc1)c1ccc2nc(-c3ccco3)c(-c3ccco3)nc2c1	-7.5	-4.9	0.2	4.2	-0.5	4.1	.
Cc1ccc(S(=O)(=O)NC(=O)NC2=NC(C)(C)N(c3ccc(Cl)c(Cl)c3)C(N)=N2)cc1	-3.9	.	.	.	.	.	.
